For 40 molecules, inhibition results are on record in PubChem BioAssay.

Active and inactive are the calls of the source. How the calls were made is not given here.

Chain of Pantothenate synthetase (Mycobacterium tuberculosis (strain ATCC 25618 / H37Rv)) (P9WIL5 whole entry, looked up): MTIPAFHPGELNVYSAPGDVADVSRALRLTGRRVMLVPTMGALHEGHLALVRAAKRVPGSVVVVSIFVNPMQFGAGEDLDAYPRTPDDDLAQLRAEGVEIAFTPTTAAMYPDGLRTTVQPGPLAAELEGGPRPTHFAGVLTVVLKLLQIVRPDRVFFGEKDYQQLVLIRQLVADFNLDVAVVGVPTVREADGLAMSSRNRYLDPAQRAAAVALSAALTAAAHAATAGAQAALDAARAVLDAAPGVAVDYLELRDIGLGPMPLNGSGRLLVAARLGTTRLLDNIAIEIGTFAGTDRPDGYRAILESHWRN

The test addresses Pantothenate synthetase (Mycobacterium tuberculosis (strain ATCC 25618 / H37Rv)) (UniProt P9WIL5). The experiment in a line: Recombinant Mtb pantothenate synthetase (PanC) inhibitors, coupled enzyme, confirmatory (AID 375).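 Further: 0% = full reaction with vehicle and 100% = no enzyme background.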 Particulars: coupled enzyme assay; at 10 µM, stronger effect = higher value.
Regarding `COc1ccc(CSCCN)cc1Cl`, the inhibition is 0% (inactive).
For `CCCCOC(=O)c1cccc(NC(=O)CC)c1` the value was 0% (inactive).
On to `CCOc1ccccc1NC(=O)C1CCCN1C(=O)OCc1ccccc1` (stereo not given), for which the inhibition was 0% (inactive).
As for `CCN(CC)C(=O)CSc1nc2ccc(NC(=O)CSc3nccn3C)cc2s1`, the inhibition is 7% (inactive).
As to `CC1(C)CC(=O)CC(=Nc2ccc(C(=O)O)cc2)C1`, the inhibition is 8% (inactive).
As to `Cc1nnc(SCC(=O)N2CCN(S(=O)(=O)c3ccccc3)CC2)[nH]c1=O`, the inhibition was 0% (inactive).
Regarding `CCOC(=O)CSc1nnc(-c2cccnc2)n1Cc1ccccc1`, the inhibition was 0% (inactive).
With `CCOC(=O)CSc1nnc(NCC(=O)OC(C)C)c(=O)[nH]1`, the inhibition was 4% (inactive).
For `Cc1cc(OCC(=O)N2CCCC2)cc(C)c1Cl` the value was 2% (inactive); for `Cc1ccc2[nH]c(=O)c(CN(CCCN3CCOCC3)C(=O)Nc3cccc(Cl)c3)cc2c1`, 0% (inactive); for `COc1ccc(Cl)cc1NC(=O)CSc1nncn1-c1cccnc1`, 9% (inactive).
As for `COc1ccccc1CNC(=O)N[C@@H](Cc1ccccc1)C(=O)O`, the inhibition was 6% (inactive).
Regarding `CCOc1ccc2[nH]cc(C(=O)N3CCN(CC)CC3)c(=O)c2c1`, the inhibition is 0% (inactive).
Take `COc1ccc2nc(NC(=O)c3ccoc3C)sc2c1`: the inhibition was 0% (inactive).
`Cc1ccc(Nc2cc(C)nc3ncnn23)c(Cl)c1`: the inhibition is 0% (inactive).
`O=C1NCCCc2c1no[n+]2[O-]`: the inhibition is 18% (inactive).
Take `CCNC(=O)N1c2ccc(OCC)cc2C(C)=CC1(C)C`: the inhibition is 0% (inactive).
On to `Cc1cccc(NC(=O)C2CCCN2C(=O)OCC(C)C)c1C` (stereo not given), for which the inhibition was 0% (inactive).
Take `COc1ccc(-c2noc(CSc3nc4ccccc4c(=O)n3-c3ccccc3)n2)cc1OC`: the inhibition was 1% (inactive).
Take `CCN(CC)CCOC(=O)c1ccc(NC(=O)COc2cc(=O)n(CC)c3ccccc23)cc1`: the inhibition was 2% (inactive).
As for `C1CNCCNCCNCCN1`, the inhibition was 0% (inactive).
For `C=CCn1c(SCC(=O)NC23CC4CC(CC(C4)C2)C3)nc(O)cc1=O` the value was 0% (inactive).
Take `O=C(c1ccc(CNc2c(N3CCCC3)c(=O)c2=O)cc1)N1CCc2ccccc2C1`: the inhibition is 1% (inactive).
Consider `COc1ccc2c(c1)c(CC(=O)OCC(=O)O)c(C)n2C(=O)c1ccc(Cl)cc1`, for which the inhibition was 0% (inactive).
For `c1cc2c(cc1C1CCCN1)OCCCO2` (stereo not given) the value was 2% (inactive); for `COCCNC(=O)C(c1ccncc1)N(C(=O)Cn1nnc2ccccc21)c1ccc(OC)cc1` (stereo not given), 0% (inactive).
In the case of `Cc1ccc(N2C(=O)c3ccccc3C2Nc2cccnc2)nc1` (stereo not given), the inhibition was 1% (inactive).
For `Cc1ccc(C)n1NC(=O)c1ccco1`, the inhibition was 0% (inactive).
For `COC(=O)c1ccccc1NC(=O)CSc1nnc(-c2ccncc2)o1`, the inhibition was 0% (inactive).
For `COc1ccc(C(=O)NCCn2ccc3ccccc32)cc1` the value was 0% (inactive).
Consider `CC1(C)CC(=O)C2=C(C1)OC(=O)C2(NC(=O)c1cccs1)C(F)(F)F` (stereo not given), for which the inhibition is 1% (inactive).
As for `O=C(Nc1ccc2[nH]c3c(c2c1)CCCC3)c1ccco1`, the inhibition was 0% (inactive).
For `Cc1sc2c(c1C)CN(C1CC(C)(C)NC(C)(C)C1)CN2C(=O)c1ccco1` the value was 7% (inactive); for `C(/CCc1ccccc1)=N\n1cnnc1`, 8% (inactive).
As to `O=C(NCCN1CCOCC1)c1ccc2c(c1)N(Cc1ccccc1)C(=O)CS2`, the inhibition was 0% (inactive).
`CCCCN(C)C(=O)CS(=O)(=O)Cc1nc(-c2cccc(OC)c2)oc1C`: the inhibition was 0% (inactive).
For `CCCSC1=C(C#N)C(c2cc(OC)ccc2OC)CC(=O)N1` (stereo not given) the value was 14% (inactive).
On to `Cc1ccc(C2CC(c3cccc(Br)c3)Nc3nnnn32)cc1` (stereo not given), for which the inhibition was 1% (inactive).
On to `CC(=O)OC(C(=O)NC1CCCCC1)c1ccncc1` (stereo not given), for which the inhibition is 10% (inactive).
Turning to `Cc1cc(C(=O)COC(=O)C2COc3ccccc3O2)c(C)n1CC1CCCO1` (stereo not given), the inhibition is 0% (inactive).
